Screening data as filed in PubChem BioAssay.
DAT uptake mod: changed hDAT dopamine uptake under cocaine IC80, either direction, primary screen, cocaine antagonist project, cell-based, LLC-PK1 hDAT, [14C]-dopamine uptake, MLSMR | Sodium-dependent dopamine transporter (Homo sapiens), Q01959 | LLC-PK1 hDAT cells, [14C]-dopamine uptake with cocaine IC80; actives deviate in either direction | B-score at 10 µM | 1.3% of 110,000 active;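 active means Z score or B-score, a plate-position-corrected score, falls beyond the plate's 99.7% confidence bounds, in either direction; inactive means both scores lie inside the 99.7% bounds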;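 further: scored against the spread of the other compound wells on the same plate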
Target sequence (Q01959 whole entry, looked up): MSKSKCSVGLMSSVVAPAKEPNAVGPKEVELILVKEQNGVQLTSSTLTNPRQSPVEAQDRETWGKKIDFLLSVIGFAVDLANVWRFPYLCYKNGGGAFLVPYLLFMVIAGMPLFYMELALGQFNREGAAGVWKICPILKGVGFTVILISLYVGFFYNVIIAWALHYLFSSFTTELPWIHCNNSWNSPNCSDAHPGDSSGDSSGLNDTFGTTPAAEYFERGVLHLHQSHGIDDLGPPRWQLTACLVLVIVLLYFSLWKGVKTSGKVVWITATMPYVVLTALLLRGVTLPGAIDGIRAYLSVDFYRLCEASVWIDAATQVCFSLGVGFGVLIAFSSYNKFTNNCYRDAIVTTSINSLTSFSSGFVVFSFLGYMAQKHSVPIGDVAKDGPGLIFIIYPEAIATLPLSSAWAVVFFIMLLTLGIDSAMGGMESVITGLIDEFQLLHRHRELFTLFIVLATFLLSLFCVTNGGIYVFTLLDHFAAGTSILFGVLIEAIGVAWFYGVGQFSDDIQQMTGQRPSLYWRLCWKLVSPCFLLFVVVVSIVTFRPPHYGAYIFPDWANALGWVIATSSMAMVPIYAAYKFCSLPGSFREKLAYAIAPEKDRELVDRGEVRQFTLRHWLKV
D1 mod: D1 CRE-luciferase signal change, two-sided – cell-based, HEK293 D1, dopamine EC30, D1 allosteric modulator project, primary screen; D(1A) dopamine receptor (Homo sapiens), P21728; AID 641, 2007; B-score at 10 µM; 5.9% of 58,000 active; dopamine EC30 potentiation; actives deviate in either direction;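 active means luminescence count or its row- and column-corrected plate score outside the 99.7% band of the plate's sample wells, on either side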
BAP1 block: inhibitors of BAP1 deubiquitinase, primary screen, biochemical, Ub-AMC fluorescence, kinetic; AID 436, 2006; recombinant BAP1, Ub-AMC hydrolysis fluorescence kinetic; stronger effect = lower value; Ubiquitin carboxyl-terminal hydrolase BAP1 (Homo sapiens), Q92560; calls only at 20 µM; 0.48% of 72,000 active;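 active means activity remaining at or below 50% of control, provided the compound also passes the data quality filters; inactive means the rest, including low values that fail the filters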;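 further: 100% = DMSO wells rate and 0% = substrate alone blank rate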
Active calls of the source: *; i = inactive; x = no result shown; + = active, no number. Only a selection was taken, and hits are over-represented in it overall.

SMILES	DAT uptake mod	D1 mod	BAP1 block
Nc1ccccc1Nc1ccccc1	2.51*	x	x
CCCc1ccc(-c2ccc(C(=O)Nc3ccc(C(=O)OC)cc3)cc2)nc1	x	x	i
COC(=O)C1=C[C@@H](C(=O)OC)[C@@H]2C3=C(C(=O)[C@@]2(C)NC(=O)c2ccccc2)[C@H](c2ccccc2)n2c(=O)n(-c4ccccc4)c(=O)n2[C@@H]3C1	-1.76	x	x
Cc1cc(Nc2ccncc2)n2c(nc3ccccc32)c1C#N	x	x	i
Cc1ccc2sc(-c3ccc(NC(=O)COc4ccccc4)cc3)nc2c1	x	x	i
COc1ccc(-c2nnn(CC(=O)N(Cc3cccs3)C(C)C(=O)NC3CCCC3)n2)cc1OC (stereo not drawn)	-0.448	4.03*	i
CCCCCCCCCCCCC/C=C/C(O)C(N)CO (stereo not drawn)	x	x	+
Cc1ccc(N2C(=O)c3ccc(-c4ccc5c(c4)C(=O)N(c4ccc(C)cc4C(=O)O)C5=O)cc3C2=O)c(C(=O)O)c1	x	x	i
CCOc1ccc(NC(=O)c2cccc([N+](=O)[O-])c2C)cc1	x	x	i
COc1ccc(N=c2oc3cc(OC(C)=O)ccc3cc2C(=O)NC(C)=O)cc1	x	x	i
Cc1nc(Nc2nc3ccccc3o2)nc2c1CCC2	0.558	-6.07*	i
O=C1CC(NCCC2=CCCCC2)C(=O)N1c1cccc(Cl)c1Cl (stereo not drawn)	3.54*	x	x
O=C(Nc1nc2c(s1)CCCC2)c1ccc(Br)s1	-0.161	-4.42*	x
Cc1ccc2[nH]c(=O)c(CN(Cc3nnnn3Cc3ccccc3)C3CCCC3)cc2c1	-0.0835	0.0281	x
CCCOC(=O)C1=C(C)NC2=C(C(=O)CC(c3ccccc3)C2)C1c1ccc(O)c(OCC)c1 (stereo not drawn)	x	x	i
CCOC(=O)C1=C(C)N=C2SCCC(=O)N2C1C=Cc1ccccc1 (stereo not drawn)	x	x	i
COc1ccccc1Nc1nc(N)nc(CN2CCN(c3ccccc3)CC2)n1	2.51*	-0.09	i
Cn1cc(C(=O)c2ccccc2)cc1-c1nc2ccccc2n1C	2.6*	-0.0185	i
Cc1nn(-c2ccccc2)c(C)c1C(=O)OCC(=O)N1CC(=O)Nc2ccccc21	x	-0.369	i
Cc1ccc(-c2nc3ccccc3n3nnnc23)cc1	-0.0965	0.693	i
CC(=O)Nc1ccc(S(=O)(=O)N2CCCc3ccccc32)cc1	0.00963	-0.702	i
CCCCC(C)n1[nH]c(=O)cc1N (stereo not drawn)	-0.935	x	x
CC(O)c1nc2ccccc2n1Cc1nnc(-c2ccc(Cl)cc2)o1 (stereo not drawn)	0.0247	-4.6*	i
COC(=O)C1=C(C)NC(=O)CC1c1cc(Br)ccc1OC (stereo not drawn)	x	x	i
CC(C)CCn1c(SCC(=O)c2ccccc2)nc2c1c(=O)[nH]c(=O)n2C	0.56	1.39	i
SMILES	DAT uptake mod	D1 mod	BAP1 block
NCCCCCc1nnc(SCc2cccc(Cl)c2)o1	-0.332	-1.61	i
CCOC(=O)Nc1ccc2c(c1)N(C(=O)CCN1CCOCC1)c1ccccc1S2=O (stereo not drawn)	-0.159	0.343	i
CCCOC(=O)C1=C(C)N(CC)C(=O)NC1c1ccc([N+](=O)[O-])cc1 (stereo not drawn)	x	x	i
CCc1[nH]nc2c1C1(CCN(C(=O)OCc3ccccc3)CC1)C(C#N)=C(N)O2	0.43	-0.126	i
Cn1c(C(=O)NCCCN2CCCC2=O)cc2c(=O)n(C)c3ccccc3c21	0.849	0.0182	i
COC(=O)C(C)Sc1nc(N)c(NC(=O)c2ccco2)c(=O)[nH]1 (stereo not drawn)	-0.653	x	x
Cc1sc2ncnc(NCC3CCCO3)c2c1C (stereo not drawn)	-0.326	x	x
CC(C)Cn1c(N(C)C)nc2c1c(=O)[nH]c(=O)n2C	x	x	i
Cc1ccc(-c2cc3nc(-c4ccccc4)cc(N)n3n2)cc1	0.607	x	x
O=C(NCc1ccco1)c1nnc(Cc2ccc(Cl)cc2)o1	2.58*	x	x
O=C(Nc1ccc(N2CCCC2)c(Cl)c1)c1ccco1	0.424	-4.05*	i
COc1ccc(C2c3sc(=O)[nH]c3SC3C(=O)N(c4ccccc4)C(=O)C32)cc1 (stereo not drawn)	0.722	1.21	i
NC1=NC[C@H](Cc2ccc(O)cc2)N1CCc1cc(C(F)(F)F)cc(C(F)(F)F)c1	-0.0473	x	x
O=C(Nc1nc2ccccc2s1)c1cc([N+](=O)[O-])ccc1Cl	x	x	i
CC1CCCN(c2nc3ccsc3c(=O)s2)C1 (stereo not drawn)	-0.628	3.84*	i
O=C(Nc1cc2c(cc1Cl)C(=O)c1ccccc1C2=O)c1ccco1	x	x	i
C=CCn1c(N)nc2ccccc21	-2.58*	-0.0942	i
COc1ccc(C(=O)NCc2n[nH]c(=S)n2-c2ccccc2)c(OC)c1	x	x	i
Cc1cccc(N2CCN(C(=O)c3cc4c(=O)n(C)c5ccccc5c4n3C)CC2C)c1 (stereo not drawn)	0.068	-4.82*	i
COc1ccc(-c2[nH]ncc2Oc2ccccc2OC)c(O)c1	0.94	-0.394	i
C=Cn1cccc1-c1cccs1	x	x	i
Cn1c(=O)oc2cc(S(=O)(=O)NCc3ccco3)ccc21	-1.53	0.78	i
O=C(NCCCN1CCN(c2ccccc2)CC1)Nc1ccccc1C(F)(F)F	-0.119	-2.69*	i
COc1ccc2c(c1)CCC1=C2NC(=S)NC1c1cccc(F)c1 (stereo not drawn)	x	x	i
CCn1cc(C(=O)NC2CCc3ccccc32)c(=O)c2ccc(C)nc21 (stereo not drawn)	-0.0469	0.216	i
SMILES	DAT uptake mod	D1 mod	BAP1 block
CCOc1ccc(NC(=O)COc2cccc(C)c2)c([N+](=O)[O-])c1	x	x	i
Cc1ccc(-c2nnc(Nc3ccccc3)o2)cc1	-2.22	-4.19*	i
Cc1c(C#N)c2ncn(Cc3ccccc3)c(=O)c2n1-c1ccccc1	0.331	13.3*	i
CCCNC(=O)C(=O)NCCC1=CCCCC1	0.134	x	x
COc1cccc(Nc2nnc(SCc3cc([N+](=O)[O-])cc4c3OCOC4)s2)c1	-3.36*	x	x
COc1ccc(COc2cc(-c3cccc(OC)c3)nc3ccc(NC(=O)c4cccnc4)cc23)cc1	2.67*	x	x
O=C(c1ccccc1Cl)N1CCCC(c2nc3c(nnn3Cc3ccccc3)c(=O)[nH]2)C1 (stereo not drawn)	1.84	1.41	i
CC(=O)Nn1cc2c(c1-c1ccccc1)c(=O)n(C)c(=O)n2C	-0.298	1.28	i
Cc1ccc(-c2nn(C)c(=O)c3ccccc23)cc1S(=O)(=O)N1CCCC1	0.175	0.477	i
CC(C)(C)c1ccc(S(=O)(=O)N2CCN(C(c3ccccc3)c3ccccc3)CC2)cc1	x	x	i
CC(=O)N1CCN(c2ccc(OC[C@H]3CO[C@](Cn4ccnc4)(c4ccc(Cl)cc4Cl)O3)cc2)CC1	3.83*	x	i
CCn1c(=O)cc(OCC(=O)N(C)C2CCCCC2)c2ccccc21	2.42*	x	i
Cn1c(C(=O)N2CCCCCC2)cc2c(=O)n(C)c3ccccc3c21	0.951	0.354	i
COc1ccc(C(=O)Nc2sc(C)c(-c3ccccc3)c2C#N)cc1OC	0.0163	x	x
CCOc1ccc(-c2nnn(CC(=O)Nc3cccc(OC)c3)n2)cc1OCC	1.39	13.4*	i
CC(C)c1nc2oc3c(NCC4CCCO4)ncnc3c2c2c1COC(C)(C)C2 (stereo not drawn)	1.03	12.2*	i
CCCS(=O)(=O)N1CCc2cc(OC)c(OC)cc2C1	-8.24*	0.145	i
Cc1ccc(Cn2nnc3c(=O)[nH]c(C4CCCN(C(=O)Nc5ccc(F)cc5)C4)nc32)cc1 (stereo not drawn)	0.38	2.15	x
